Values joined by “and” are separate entries in the source; they are usually repeats but may differ in a detail not shown here. Identical values can stand only once. Results filed as inconclusive are left out. Values without a mark were called inactive. Active and inactive are the calls of the source. Calls come from the whole dose curve; as a rule, active = well fitted inhibition curve with a large enough effect in the signal ratio in the repeat runs; inconclusive = weak or mixed curves, or effect the other way; inactive = flat fitted curve, though single readings scatter; the % refers to the signal ratio.
Experiment: qHTS assay for small molecule disruptors of the mitochondrial membrane potential (AID 720635)
Conditions: HepG2 mitochondrial membrane potential, Mito-MPS dye ratio; series mostly up to 83.2 µM; ratio activity, negative = MMP loss: at the top concentration
Description: U.S. Tox21 Program National Center for Advancing Translational Sciences [NCATS] NIH Chemical Genomics Center [NCGC] U.S. Environmental Protection Agency [EPA] National Institutes of Environmental Health Sciences [NIEHS] National Toxicology Program [NTP] U.S. Food and Drug Administration [FDA] Tox21 Assay Overview: Mitochondrial membrane potential (MMP), one of the parameters for mitochondrial function, is generated by mitochondrial electron transport chain that creates an electrochemical gradient by a series of redox reactions. This gradient drives the synthesis of ATP, a crucial molecule for various cellular processes. Measuring MMP in living cells is commonly used to assess the effect of chemicals on mitochondrial function. […] The dye accumulates in the mitochondria of healthy cells as aggregates, with red fluorescence. The mitochondrial potential collapses and the dye can no longer accumulate in the mitochondria and remains in the cytoplasm in monomers, with green fluorescence.
Tox21 Assay Protocol Summary: 2,000 HepG2 cells in 5 uL/well were dispensed into black, clear-bottom 1536-well plates using a Multidrop Combi (Thermo Scientific) dispenser. The assay plates were incubated overnight at 37C to allow cells to attach to the wells, followed by the transfer of 23 nL compound or DMSO vehicle by a pin tool (Kalypsys). The plates were incubated for 1 hr at 37C and 5% CO2, followed by the addition of 5 uL of 2X Mito-MPS dye (BD Biosciences) into each well using Flying Reagent Dispenser (Aurora Discovery) and then following 30 min incubation at 37C. Fluorescence intensity (490nm excitation and 535nm emission for monomers; and 540nm excitation and 590nm emissions for aggregates) was measured using an Envision plate reader.
% is set by controls: 0 for no effect and ±100 for the full control effect; potency is the fitted concentration of half-maximal effect.

SMILES	Potency	ratio activity, negative = MMP loss
CCN(CC)C(=S)SSC(=S)N(CC)CC	7.7 µM (active) and 7.02 µM (active)	
C1COC(NC(C2CC2)C2CC2)=N1		6.08%
CCc1ccc(C(c2ccc(CC)cc2)C(Cl)Cl)cc1	49.3 µM (active) and 27.3 µM (active)	
COC(c1ccccc1)(c1ccccc1)[C@H](Oc1nc(C)cc(C)n1)C(=O)O		-6.71%
CCCNC(C)C(=O)Nc1ccccc1C (stereo not given)		11.5%
CCCCCCCCCCCC[N+](C)(C)C	61.1 µM (active)	
CCCCCCCCCCCCc1ccccc1O	2.14 µM (active) and 2.43 µM (active)	
CC(C)(C)NC(=O)[C@@H]1CN(Cc2cccnc2)CCN1C[C@@H](O)C[C@@H](Cc1ccccc1)C(=O)N[C@H]1c2ccccc2C[C@H]1O	7.5 µM (active)	
CCCCCC(=O)O[C@]1(C(C)=O)CC[C@H]2[C@@H]3CCC4=CC(=O)CC[C@]4(C)[C@H]3CC[C@@]21C	11.9 µM (active) and 15.2 µM (active)	
CC(=O)CC(=O)Nc1ccc2[nH]c(=O)[nH]c2c1		7.91%
NC(=Nc1ccccc1)Nc1ccccc1	3.35 µM (active) and 15.4 µM (active)	
C=C(C)C1CC=C(C)C(OC(C)=O)C1 (stereo not given)	inactive	
O=C(O)c1cccc(C(=O)O)c1		6.41% [at 95.3 µM]
Cc1cc(OCCOCC[N+](C)(C)Cc2ccccc2)ccc1C(C)(C)CC(C)(C)C	16.8 µM (active) and 3.05 µM (active)	
CCOc1ccccc1C(N)=O	inactive	
O	31 µM (active)	
Cc1cccc2n[nH]nc12	inactive	
Cc1cc(C(C)(C)C)c(O)c(C(C)(C)C)c1	48.7 µM (active) and 24.3 µM (active)	
COC(=O)c1cccc(C(=O)OC)c1	inactive	
CC(C)(C)NCC(O)c1cc(O)cc(O)c1 (stereo not given)		-17.2%

SMILES	Potency	ratio activity, negative = MMP loss
COC(=O)[C@H]1[C@H]2C[C@@H]3c4[nH]c5cc(OC)ccc5c4CCN3C[C@H]2C[C@@H](OC(=O)c2cc(OC)c(OC)c(OC)c2)[C@@H]1OC	48.5 µM (active)	
CN(C)c1ccc(C(=C2C=CC(=[N+](C)C)C=C2)c2ccccc2)cc1	29.8 µM (active) and 77 nM (active)	
CCC(C)(Oc1ccc(C2(c3ccc(OC(C)(CC)C(=O)O)cc3)CCCCC2)cc1)C(=O)O (stereo not given)		13.8%
COc1ccc(Cc2cnc(N)nc2N)cc1OC		-24.1%
Cc1c(O)cccc1C(=O)N[C@@H](CSc1ccccc1)[C@H](O)CN1C[C@H]2CCCC[C@H]2C[C@H]1C(=O)NC(C)(C)C	10.6 µM (active) and 7.49 µM (active)	
CCCCC(CC)COC(=O)CC(C(=O)OCC(CC)CCCC)S(=O)(=O)O (stereo not given)	58.8 µM (active)	
CC(=O)OCC1=C(C(=O)O)N2C(=O)[C@@H](NC(=O)Cc3cccs3)[C@H]2SC1		-5.98%
Cc1ccc(-c2cc(C(F)(F)F)nn2-c2ccc(S(N)(=O)=O)cc2)cc1	11.9 µM (active) and 7.66 µM (active) and 21.7 µM (active)	
C[N+]1([O-])CCOCC1		14.4%
CNC1(C)C2CCC(C2)C1(C)C (stereo not given)		14.1%
CCn1cc(C(=O)O)c(=O)c2cc(F)c(N3CCNC(C)C3)c(F)c21 (stereo not given)	inactive	
C=CC(=O)OCCCCCCOC(=O)C=C		-12.8%
Oc1c(Cl)cc(Cl)c(Cl)c1Cc1c(O)c(Cl)cc(Cl)c1Cl	841 nM (active) and 484 nM (active) and 344 nM (active)	
O=C(O)CP(=O)(O)O		12.2%
CCC(=O)/C=C/C1C(C)=CCCC1(C)C (stereo not given)	27.3 µM (active)	
O=C(Cl)c1cccc(C(=O)Cl)c1	inactive	
Nc1cc(Cl)c(-c2cc(Cl)c(N)cc2Cl)cc1Cl	9.68 µM (active) and 13.7 µM (active)	
c1ccc2n[nH]nc2c1	inactive	
c1cnc2cc3c(cc2n1)C1CNCC3C1		-13.2% [at 95.3 µM]
O=S(=O)(O)c1ccc2nc(-c3ccccc3)[nH]c2c1		10.7%

— PubChem BioAssay (Tox21)
